G9a block – blocks human histone lysine methyltransferase G9a. Q96KQ7. 350,000 tested, 8.8% active. G9a H3K9 monomethylation, AlphaScreen, 2 h. Potency, µM (series often up to 102 µM), most hits filed as inhibitors. AID 504332; further: nearly all actives have a fitted effect of over 75% in size
Target sequence (Q96KQ7 913-1193 limits assumed): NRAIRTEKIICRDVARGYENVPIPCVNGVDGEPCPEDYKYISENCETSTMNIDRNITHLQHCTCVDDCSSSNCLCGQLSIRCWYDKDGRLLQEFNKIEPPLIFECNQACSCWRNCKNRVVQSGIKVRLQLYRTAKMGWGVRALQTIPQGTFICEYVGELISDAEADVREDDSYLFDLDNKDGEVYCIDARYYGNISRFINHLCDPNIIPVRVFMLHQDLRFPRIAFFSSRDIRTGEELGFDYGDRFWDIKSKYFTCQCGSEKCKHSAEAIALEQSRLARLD
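Signal arises when biotinylated H3K9 peptide, once monomethylated, bridges streptavidin donor and antibody-captured acceptor beads. Enzyme at 20 nM was preincubated 15 min with test compounds; peptide 500 nM and SAM 20 uM then reacted for 2 h.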
Tau FP inhib – inhibitors of human tau fibril formation | K18 P301L tau heparin fibrillization, Alexa594 FP, 6 h | Potency, µM (highest dose often 57.7 µM), hits mostly inhibitors | P10636 | 280,000 tested, 0.39% active; further: nearly all actives have a fitted effect of over 55% in size
Target sequence (P10636 561-689 P618L limits assumed): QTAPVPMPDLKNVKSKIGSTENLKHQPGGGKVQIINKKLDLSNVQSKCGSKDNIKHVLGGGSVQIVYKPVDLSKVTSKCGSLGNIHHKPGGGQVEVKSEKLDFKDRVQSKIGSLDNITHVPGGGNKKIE
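FP of Alexa 594-tau after heparin (20 uM) induction. Substrate: human K18 P301L, 15 uM unlabeled, 0.24 uM labeled. Buffer 100 mM sodium acetate pH 7. 6 hr, 37 C.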
Coupling enz – coupling enzyme interference in Giardia aldolase counter-screen | coupling enzyme system counterscreen, AmpLite Red fluorescence | activity change, negative = inhibition, % at 58.2 µM, hits read low | 290,000 tested, 0.67% active; in the data active means activity change below about -30%
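Compounds tested against the coupling enzymes alone at 57.5 uM final; readout was AmpLite Red fluorescence (525/598 nm) after 20 min at RT.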
Tau fluor cs – counter-screen for tau fibril formation inhibitors; tau K18 P301L Alexa594 fluorescence, heparin fibrillization; Potency, µM (series often up to 57.7 µM); 280,000 tested, 0.93% active; AID 1463; further: nearly all actives have a fitted effect of over 55% in size
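Human K18 P301L tau (15 uM unlabeled plus 0.24 uM Alexa 594-labeled, final) in 100 mM sodium acetate pH 7 was mixed with compound and 20 uM heparin and incubated 6 hr at 37 C.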
Tau ThT inhib – tau fibrillization inhibition (ThT binding). P10636. recombinant tau K18 P301L (four-repeat tau fragment), heparin-induced fibrillization, ThT fluorescence. Potency, µM (highest dose often 57.4 µM), most hits filed as inhibitors. 270,000 tested, 2.1% active; further: nearly all actives have a fitted effect of over 55% in size
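Aggregation was driven by heparin (20 uM final) acting on recombinant tau […] bearing P301L in 100 mM sodium acetate pH 7; fibrils were detected with Thioflavin T.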
Sfp PPTase inh – blocks B. subtilis Sfp PPTase activity; Q9F4F7; 310,000 tested, 3.5% active; Biochemical Sfp PPTase activity, qHTS; Potency, µM, most hits filed as inhibitors;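 further: the enzyme is Sfp with the accession as filed and its product quenches rhodamine fluorescence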
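Buffer: 50 mM Hepes-Na pH 7.6, 10 mM MgCl2, 0.01% Nonidet P-40, 0.01% BSA. Enzyme 15 nM, pre-exposed to compound 15 min; substrates then added and fluorescence change tracked over 30 min.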
Numbers stand for hits; 0 = inactive; ? = inconclusive; - = no result given; ! = repeats disagree; [ ] = another dose, or the depositor's remark. An excerpt weighted towards active compounds, which were near 11% of everything screened. Unless noted, the call rests on the fitted dose curve; in most records, active means well fitted curve in the direction sought with a large enough effect; inconclusive means small, poorly fitted or top-dose-only effect, or another doubt; inactive means no such curve, though single readings can be large; an effect the other way counts as inactive or inconclusive.

SMILES | G9a block | Tau FP inhib | Coupling enz | Tau fluor cs | Tau ThT inhib | Sfp PPTase inh
CCOC(=O)c1c(C)c(-c2ccccc2)n(CC(=O)NCc2ccccc2)c1C | 0 | 0 | - | 0 | 0 | -
CCOC(=O)c1c(NC(=O)C(Sc2ccccc2)c2ccccc2)sc(C(=O)N(C)C)c1C (centres undefined) | 0 | ? | 0 | 0 | 0 | 0
CCOC(=O)CSc1cn2c(n1)CCC2 | 10µM | 0 | 0 | 0 | 0 | 39.8µM
Cc1ccc2cc(C#N)c(NCCCNC(=O)C3CCCO3)nc2c1 (centres undefined) | ? | 0 | -35.3 | 0 | 0 | 79.4µM
O=C(Cn1c(=O)cnc2ccccc21)N1CCN(S(=O)(=O)c2ccccc2Br)CC1 | 0[12.7 µM] | - | - | - | - | -
O=C(c1ccccc1)c1ccc(NCCCn2ccnc2)c([N+](=O)[O-])c1 | 0[2.33 µM] | - | 0 | - | - | 0
COc1ccc2c(c1)c(=O)oc1cc(OCC(=O)N3CCCC(C)C3)ccc12 (centres undefined) | 0[12.7 µM] | 0 | 0 | 0 | ? | 0
Cc1ccc(-n2nnnc2CNC(=O)C(C)C)cc1C | 0 | 0 | - | 0 | 0 | -
O=C(O)/C(=C/c1ccco1)c1ccccc1 | ? | 0 | 0 | 0 | 0 | 22µM
Cc1ccc(S(=O)(=O)Cc2sc3ccccc3[n+]2C)cc1 | 44.7µM | 0 | 0 | 0 | 0 | 0
CC(=O)Nc1cccc(NC(=O)CSc2nc(C)c(C)c(C)c2C#N)c1 | 10µM | 0 | 0 | 0 | 0 | ?
Nc1ccccc1S(=O)(=O)Nc1cccc2cccnc12 | - | - | -48 | - | - | 0
CN1C(=O)C(Cl)(Cl)C(=O)c2ccccc21 | 1µM | 7.1µM | -75 | 0 | 4µM | 2.5µM
Cc1ccc(-n2c(-c3ccncc3)n[nH]c2=S)cc1 | 8.9µM | 0 | 0 | 0 | 0 | 0
CN(C)c1ccc(/C=C/C(=O)c2cc(Cl)ccc2O)cc1 | 3.98µM | 0 | 0 | ? | 3.98µM | 0
CSc1nc(-c2ccco2)nn1C(=O)c1cccs1 | 0 | 0 | 0 | 0 | 0 | ?
CC(=O)c1ccc2c3c(cccc13)CC2 | 0 | 0 | 0 | 0 | 0 | 0
O=C(O)c1ccc(CSc2nnc(-c3ccccc3)n2-c2ccccc2)cc1 | 0 | 0 | 0 | 0 | 0 | 0
COC(=O)c1sc2nc(N)c(C#N)cc2c1N | 45µM | 0 | 0 | 0 | ? | 0
CCN(CC)S(=O)(=O)c1cc(NC(=O)C(C)N2CCc3ccccc32)ccc1C (centres undefined) | 25µM | ? | 0 | ? | 0 | 0
O=S(=O)(NCc1ccccc1)NCc1cccc(C(F)(F)F)c1 | 0 | 0 | 0 | 0 | 0 | 0
COc1ccccc1N1CCN(C2CCN(C3CCC(c4ccccc4)CC3)CC2)CC1 (centres undefined) | 50µM | 0 | 0 | 0 | 0 | 56µM
Cc1cccc(CNc2ccnc(-c3ccccc3Cl)n2)c1 | 0[0.501 µM] | - | 0 | - | - | 0
CCNC(=O)c1ccccc1SCC(=O)Nc1ccc(F)cc1 | 0 | 0 | 0 | 0 | 0 | 0
Nc1cc(Cl)ccc1N1CCCCCC1 | 10µM | 0 | 0 | 0 | 0 | 0
SMILES | G9a block | Tau FP inhib | Coupling enz | Tau fluor cs | Tau ThT inhib | Sfp PPTase inh
CCOc1ccc(CN(C)CC(=O)Nc2cccc3ccccc23)cc1OC | 7.1µM | 0 | 0 | 0 | 0 | ?
O=C(NC(=S)N1CCCc2ccccc21)c1ccco1 | 44.7µM | 0 | 0 | 0 | ? | ?
CCOC(=O)c1sc(-c2cccs2)nc1C | 0 | 0 | 0 | 0 | 0 | 0
O=C(c1cnn(-c2ccc(F)cc2)c1-n1cccc1)N1CCN(c2ccccc2)CC1 | ? | 0 | - | 0 | 0 | -
Cc1ccccc1CSc1nc2cccnc2n1Cc1ccc(C(=O)NCCc2cccs2)cc1 | ? | 0 | - | 0 | 0 | -
COc1ccc2c(c1)c(=O)oc1cc(OCC(=O)N3CCc4ccccc4C3)ccc12 | 3.2µM | 0 | 0 | 0 | ? | ?
COC(=O)C1=C(C)N(Cc2ccco2)C(=O)N[C@@H]1c1cccc(C(F)(F)F)c1 | 89µM | 0 | 0 | 0 | 0 | 0
